# Results taken from ChEMBL document CHEMBL3988442, “University of Dundee, Small-Polar-MMV Screening Library” (2021).
# Out of some 48,000 compounds screened, about 13,000 (27%) showed an effect of 50% or more. The list shows a part of the results.
# System: Wolbachia pipientis
# Experiment: Anti-Wolbachia Cell-Based Screen
# Format: functional
# Design: scale not given: in the data most compounds retested in dose-response had high values
# Conditions: 5 µM
row,SMILES,Percent Effect [%]
1,CS(=O)(=O)N1CCCC12CCCN(C(=O)c1ccncc1)C2 (configuration not stated),-13.2
2,COc1ccc(Br)cc1Cn1nc(C(N)=O)ccc1=O,5.156
3,c1ncn(CC2CCCN2Cc2cn3ccsc3n2)n1 (configuration not stated),-12.38
4,Cc1nc(-c2cccs2)ccc1C(=O)N1CCN(CCO)CC1,-3.936
5,COc1ccc2nc(C[C@@H]3C[C@@H](C(C)C)[C@H](CN(C)C)C=C3C)[nH]c2n1,-3.892
6,CC(=O)N1CCCC2(CCN(Cc3ccc(Cl)c(F)c3)C2)C1 (configuration not stated),9.026
7,CCS(=O)(=O)N1CC[C@@H]2[C@H](CC1)N(Cc1cccnc1)CCS2(=O)=O.O=C(O)C(F)(F)F.O=C(O)C(F)(F)F,110.8
8,CC(C)CN(C)S(=O)(=O)c1ccc(Cl)cc1C#N,-10.78
9,Cc1nc(CNC(=O)N(Cc2ccccc2)CC(C)(C)O)oc1C,-21.53
10,CN(Cc1ccco1)C1CCC12CCN(C(=O)c1ccncc1)CC2 (configuration not stated),-36.28
11,Cc1cc(-c2ccc(C(C)N3CCCCC3)cc2)cnc1N (configuration not stated),11.64
12,CN(CCCc1ccccc1)C(=O)CCc1nc(-c2nnc[nH]2)no1,-15.35
13,Cc1cc(C(F)(F)F)nc(C2(C)CCCN2CC(N)=O)n1 (configuration not stated),81.01
14,N#CCC(=O)NCc1nnc2n1CCN(Cc1ccco1)C2,-13.02
15,Cc1cnn(CCNCc2ccc(OCc3csc(C)n3)cc2)c1,-5.1
16,CN(C)[C@@H]1CCN(C(=O)C2CCOCC2)[C@H]1Cc1ccncc1.O=C(O)C(F)(F)F.O=C(O)C(F)(F)F,-5.936
17,Cc1ccc(CN(C)C(=O)C(C)n2ccnc2C(C)C)o1 (configuration not stated),90.15
18,Cl.Clc1ccc(-c2ccc(C3CNCCO3)nc2)cc1 (configuration not stated),122.6
19,CC(=O)NCCCSC1CCCN(c2ccccc2Cl)C1=O (configuration not stated),1.649
20,CCc1nc(CNC2CCCCNC2=O)cs1 (configuration not stated),-6.937
21,CCOCc1nc2c(c(NCCNC(C)=O)n1)CCN(C(C)=O)CC2,14.8
22,Cc1ccc2nc(-c3cnc(N)nc3)cc(C(=O)N(C)C)c2c1,-1.148
23,O=C(CN1CCOCC1CC(=O)c1ccco1)NCc1ccccn1 (configuration not stated),-22.29

row,SMILES,Percent Effect [%]
1,CCC(=O)Nc1ccc2c(c1)CN(C(=O)c1ccco1)CC2,20.51
2,O=C(C1CC1)N1CCc2nc(C3CCN(C(=O)C4CC4)C3)nc(O)c2C1 (configuration not stated),98.35
3,Cc1nnc(NCc2ccc(N3CCC(CO)CC3)cc2)c(C#N)c1C,12.23
4,Cc1cc(-c2cnc(N(C)C)nc2C2CCCCN2C(=O)C2CC2)on1 (configuration not stated),124.3
5,O=C(Cc1c[nH]c2ccccc12)NCC1CCN(Cc2c[nH]cn2)C1 (configuration not stated),-4.859
6,Cc1nnc([C@@]23CCO[C@@H]2CCN(Cc2cccc4ccccc24)C3)o1,98.73
7,Cc1cccc(CN2CCc3c(nc(N4CCCCC4C)[nH]c3=O)C2)n1 (configuration not stated),-2.625
8,Cc1nccn1CCCN1CCC2(CCC(=O)N(CC3CC3)C2)CC1,94.75
9,CN(C)CCn1ccnc1C1CCN(C(=O)CCC(F)(F)F)CC1,-12.98
10,Cc1noc(C2(C)CCN(C(=O)C(C)C)CC2)n1,126.4
11,CCC(=O)NCC(=O)NC(Cc1ccccc1)c1sccc1C (configuration not stated),6.747
12,CCN(CC)S(=O)(=O)N1CCCC1CC(=O)c1cccs1 (configuration not stated),1.947
13,CN(C(=O)c1ccc(Cl)c(S(C)(=O)=O)c1)c1ccccc1,-9.214
14,CCc1cc(=O)[nH]c2nnc(SCC(=O)NC)n12,-1.194
15,O=C(C1CC=CC1)N1CCC2(CCN(Cc3cccc(F)c3)CC2)C1,0.9808
16,Cc1ccc(CN2Cc3nccn3CC(Cn3cccn3)C2)s1.O=C(O)C(F)(F)F (configuration not stated),93.7
17,CC(C)c1cc(NCC(O)CO)n2nccc2n1 (configuration not stated),7.798
18,CC(C)N1CCC(CC(=O)NCC2OCCc3ccccc32)CC1 (configuration not stated),-17.34
19,CNc1nc(C2CCCCN2C(=O)COC)nc2c1CN(C)CC2 (configuration not stated),112
20,Cc1csc(CNc2cccc(OCCN3CCCC3)c2)n1,-3.385
21,O=C(NCC(=O)N1CCCc2ccccc21)c1c(O)cc(F)cc1F,103.6
22,Cc1cccc(CC(=O)N2CCN(c3nccn3C)CC2)c1.Cl,119.3
23,COc1cc(C)nc(N2CCN(C(C)c3nc(C)no3)CC2)n1 (configuration not stated),-6.748

row,SMILES,Percent Effect [%]
1,CCOCc1nc(N2CCOCC2)sc1C(=O)NCc1ccco1,132.8
2,Cc1ccc(CN2CCC3(CC2)CC(CC(=O)NC(C)C)CO3)s1.O=C(O)C(F)(F)F (configuration not stated),100.2
3,c1cnnc(NCC2CN(CCN3CCCCC3)CCO2)c1 (configuration not stated),-1.688
4,CCOc1cc(CNCCCn2ccnc2)cc(Cl)c1OCC,-4.315
5,CCOCCCOC(=O)c1ccc2c(c1)[nH]c(=O)n2C,-4.386
6,CC1(C)CNC(=O)c2nc(-c3nnc(-c4ccccc4)[nH]3)[nH]c2C1,3.309
7,Cc1ccc(=O)n(CC2(O)CCN(Cc3c(F)cccc3F)CC2)n1,89.56
8,CCn1nc2c(cc1=O)CN(CCCOc1ccc(C#N)cc1)CC2,-4.501
9,O=C(O)C(F)(F)F.O=C(O)c1cc(NS(=O)(=O)c2ccc(Cl)s2)ccc1N1CCOCC1,94.51
10,Cn1cnc2c1CCN(CC(O)c1ccc3c(c1)OCCO3)C2 (configuration not stated),2.698
11,CC1CCN(CCNC(=O)c2ccccc2N2CCOCC2)CC1,-0.8532
12,CC(=O)NCCOc1c(C)cccc1C,-5.514
13,COc1cccc(OC)c1CNC(Cc1ccsc1)c1ccc(C)cn1 (configuration not stated),169.8
14,CN1CCN(C2CCN(Cc3noc(-c4ccccc4)n3)CC2)C1=O,-0.9175
15,CCc1nc(CN(C)C(=O)C2CCC(=O)N(CC3CCCCC3)C2)no1 (configuration not stated),-15.94
16,Cn1ccc(CN2CCC(CN3CCOCC3)CC2)cc1=O,93.59
17,CC(=O)N1CCN(Cc2cccc3c2sc2ccccc23)CC(O)C1 (configuration not stated),-0.8612
18,CN(C)CCN(C)C1CCCN(C(=O)c2ccc(Cn3ccnc3)o2)C1 (configuration not stated),-5.736
19,CS(=O)(=O)N1CCO[C@@H]2CN(C(=O)c3ccnnc3)C[C@@H]2C1,110.1
20,CC(C)Oc1cc(N2CC[C@H](CO)[C@@H](O)C2)nc(N)n1,-19.56
21,Cc1cc(C(=O)N2CCOC[C@H](Oc3cccnc3)C2)c(C(F)(F)F)o1,3.665
